According to PubChem BioAssay AID1159580 (chemical genetic matrix, 2015):
Out of some 5,500 compounds screened, about 2,000 (36%) were called active. Roughly 18% stayed inconclusive and do not appear here. No stated cut-off is given here; in the data, active means normalized growth mostly below about 0.91 (no sharp cut-off); inconclusive means no clear call, values can overlap the other calls; inactive means mostly above about 0.92. The list shows a part of the results.

Assay: chemical genetic growth profiling, strain panel (AID 1159580);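 further: tested at 20 µM; growth read once vehicle control cultures reached saturation at 30 °C; 1 = growth at the plate median or of vehicle wells; lower values mean less growth of the strain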
Conditions: growth OD

Measured: normalized growth

N#Cc1ccc2c(c1)N(CCCN1CCC(O)CC1)c1ccccc1S2
inactive: S. cerevisiae deletion strains, locus YJR075W, strain HOC1, active compounds read low 1.03 | S. cerevisiae deletion strains, locus YKL009W, strain mrt4, active compounds read low 1.01 | S. cerevisiae deletion strains, locus YKL068W, active compounds read low 1.01 | S. cerevisiae deletion strains, locus YKL085W, strain MDH1 (second series), active compounds read low 1.04 | S. cerevisiae deletion strains, locus YKL085W, strain MDH1, active compounds read low 1.04 | S. cerevisiae deletion strains, locus YKL160W, strain elf1, active compounds read low 0.998 | S. cerevisiae deletion strains, locus YKL190W, strain CNB1, active compounds read low 1.01 | S. cerevisiae deletion strains, locus YKR001C, strain vps1, active compounds read low 1.02 | S. cerevisiae deletion strains, locus YKR026C, strain gcn3, active compounds read low 0.995 | S. cerevisiae deletion strains, locus YKR091W, strain srl3, active compounds read low 0.995 | S. cerevisiae deletion strains, locus YLL001W, strain dnm1, active compounds read low 0.996 | S. cerevisiae deletion strains, locus YLL026W, active compounds read low 0.987 | S. cerevisiae deletion strains, locus YLL041C, strain sdh2, active compounds read low 0.996 | S. cerevisiae deletion strains, locus YLR027C, strain aat2, active compounds read low 0.992 | S. cerevisiae deletion strains, locus YLR039C, strain RIC1, active compounds read low 1.08 | S. cerevisiae deletion strains, locus YLR058C, strain SHM2, active compounds read low 1.01 | S. cerevisiae deletion strains, locus YLR102C, strain apc9, active compounds read low 1.02 | S. cerevisiae deletion strains, locus YLR113W, strain HOG1, active compounds read low 1.05 | S. cerevisiae deletion strains, locus YLR221C, strain rsa3, active compounds read low 0.995 | S. cerevisiae deletion strains, locus YLR258W, strain gsy2, active compounds read low 0.977 | S. cerevisiae deletion strains, locus YLR262C, strain YPT6 (second series), active compounds read low 1.02 | S. cerevisiae deletion strains, locus YLR262C, strain YPT6, active compounds read low 1.07 | S. cerevisiae deletion strains, locus YLR268W, strain sec22, active compounds read low 1.01 | S. cerevisiae deletion strains, locus YLR320W, strain mms22, active compounds read low 0.959 | S. cerevisiae deletion strains, locus YLR330W, strain CHS5, active compounds read low 1 | S. cerevisiae deletion strains, locus YLR342W, strain FKS1 (second series), active compounds read low 0.989 | S. cerevisiae deletion strains, locus YLR342W, strain FKS1, active compounds read low 0.992 | S. cerevisiae deletion strains, locus YLR357W, strain rsc2, active compounds read low 0.969 | S. cerevisiae deletion strains, locus YLR370C, strain arc18, active compounds read low 0.994 | S. cerevisiae deletion strains, locus YLR371W, strain rom2, active compounds read low 1.02 | S. cerevisiae deletion strains, locus YLR384C, strain iki3, active compounds read low 0.986 | S. cerevisiae deletion strains, locus YLR418C, strain cdc73, active compounds read low 1 | S. cerevisiae deletion strains, locus YML016C, strain PPZ1, active compounds read low 1.01 | S. cerevisiae deletion strains, locus YML032C, strain rad52, active compounds read low 1.01 | S. cerevisiae deletion strains, locus YML120C, strain ndi1, active compounds read low 0.994 | S. cerevisiae deletion strains, locus YML124C, strain tub3, active compounds read low 1.02 | S. cerevisiae deletion strains, locus YMR058W, strain fet3, active compounds read low 0.999 | S. cerevisiae deletion strains, locus YMR078C, strain ctf18, active compounds read low 1.02 | S. cerevisiae deletion strains, locus YMR125W, strain sto1, active compounds read low 0.966 | S. cerevisiae deletion strains, locus YMR129W, active compounds read low 0.997 | S. cerevisiae deletion strains, locus YMR205C, strain PFK2, active compounds read low 0.935 | S. cerevisiae deletion strains, locus YMR223W, strain ubp8, active compounds read low 1.01 | S. cerevisiae deletion strains, locus YMR231W, strain pep5, active compounds read low 1 | S. cerevisiae deletion strains, locus YMR263W, strain SAP30, active compounds read low 1.02 | S. cerevisiae deletion strains, locus YMR307W, strain GAS1, active compounds read low 1.04 | S. cerevisiae deletion strains, locus YNL067W, strain RPL9B, active compounds read low 1.01 | S. cerevisiae deletion strains, locus YNL071W, strain lat1, active compounds read low 0.96 | S. cerevisiae deletion strains, locus YNL128W, strain TEP1, active compounds read low 1.01 | S. cerevisiae deletion strains, locus YNL153C, strain GIM3, active compounds read low 1 | S. cerevisiae deletion strains, locus YNL183C, strain NPR1, active compounds read low 0.983 | S. cerevisiae deletion strains, locus YNL209W, strain ssb2, active compounds read low 0.993 | S. cerevisiae deletion strains, locus YNL233W, strain BNI4, active compounds read low 0.998 | S. cerevisiae deletion strains, locus YNL248C, strain rpa49, active compounds read low 0.997 | S. cerevisiae deletion strains, locus YNL250W, strain rad50, active compounds read low 1.04 | S. cerevisiae deletion strains, locus YNL271C, strain bni1, active compounds read low 1.03 | S. cerevisiae deletion strains, locus YNL298W, strain CLA4, active compounds read low 1.02 | S. cerevisiae deletion strains, locus YNL307C, strain MCK1, active compounds read low 1 | S. cerevisiae deletion strains, locus YNL322C, strain KRE1 (second series), active compounds read low 0.995 | S. cerevisiae deletion strains, locus YNL322C, strain KRE1, active compounds read low 1.01 | S. cerevisiae deletion strains, locus YNR049C, strain mso1, active compounds read low 0.991 | S. cerevisiae deletion strains, locus YNR052C, strain pop2, active compounds read low 1.02 | S. cerevisiae deletion strains, locus YOL006C, strain TOP1, active compounds read low 1.01 | S. cerevisiae deletion strains, locus YOL012C, strain htz1 0.994 | S. cerevisiae deletion strains, locus YOL147C, strain pex11, active compounds read low 1.02 | S. cerevisiae deletion strains, locus YOR001W, strain rrp6, active compounds read low 0.981 | S. cerevisiae deletion strains, locus YOR061W, strain CKA2, active compounds read low 1.01 | S. cerevisiae deletion strains, locus YOR069W, strain VPS5, active compounds read low 1.01 | S. cerevisiae deletion strains, locus YOR070C, strain gyp1, active compounds read low 1.04 | S. cerevisiae deletion strains, locus YOR080W, strain dia2, active compounds read low 0.987 | S. cerevisiae deletion strains, locus YOR083W, strain WHI5, active compounds read low 1 | S. cerevisiae deletion strains, locus YOR106W, strain vam3, active compounds read low 1 | S. cerevisiae deletion strains, locus YOR136W, strain idh2, active compounds read low 1.03 | S. cerevisiae deletion strains, locus YOR144C, strain elg1, active compounds read low 1.02 | S. cerevisiae deletion strains, locus YOR184W, strain ser1, active compounds read low 1.03 | S. cerevisiae deletion strains, locus YOR231W, strain MKK1, active compounds read low 1.08 | S. cerevisiae deletion strains, locus YOR265W, strain rbl2, active compounds read low 0.98 | S. cerevisiae deletion strains, locus YOR270C, strain vph1, active compounds read low 1.02 | S. cerevisiae deletion strains, locus YOR290C, strain snf2, active compounds read low 0.973 | S. cerevisiae deletion strains, locus YOR316C, strain cot1, active compounds read low 1.01 | S. cerevisiae deletion strains, locus YPL051W, strain arl3, active compounds read low 1 | S. cerevisiae deletion strains, locus YPL055C, strain LGE1, active compounds read low 1.02 | S. cerevisiae deletion strains, locus YPL078C, strain atp4, active compounds read low 1 | S. cerevisiae deletion strains, locus YPL106C, strain sse1, active compounds read low 0.963 | S. cerevisiae deletion strains, locus YPL240C, strain hsp82, active compounds read low 1.01 | S. cerevisiae deletion strains, locus YPL241C, strain CIN2, active compounds read low 1 | S. cerevisiae deletion strains, locus YPL256C, strain CLN2, active compounds read low 1.07 | S. cerevisiae deletion strains, locus YPR119W, strain clb2, active compounds read low 1.02 | S. cerevisiae deletion strains, locus YPR141C, strain kar3, active compounds read low 1.02 | S. cerevisiae deletion strains, locus YPR163C, strain tif3, active compounds read low 1.03 | S. cerevisiae deletion strains, locus YPR167C, strain met16, active compounds read low 1.02 | S. cerevisiae deletion strains, strain wtn01, active compounds read low 1.01 | S. cerevisiae strains, strain wild type, active compounds read low 1.01
